Assay results reported in PubChem BioAssay.
Several values for one entry are separate records, joined by “and”; a condition that tells them apart may be missing. Equal values may be shown once. Activity calls are given as the source filed them.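 The calls were made as follows, unless noted: active = thallium flux through the channel raised or lowered by more than 3 SD from vehicle-only wells, actives on both sides; inactive = the rest.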

Columns and labels:
[1] = P. berghei load reduction in hepatocytes – cell-based, HepG2, luciferase luminescence, HepG2 viability, primary screen (AID 624349; in the data active = parasite load remaining mostly below about 12%, no sharp cut-off; inactive = mostly above about 10%;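 also: 100% = mean of DMSO negative control wells on the same plate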); details: P. berghei liver stage in HepG2, luciferase luminescence, concentration not given here; parasite load remaining: stronger effect = lower value; viability: measured here: HepG2 viability without parasites
[2] = signal quenchers or enhancers, Cy5 substrate/SSB – biochemical, NIH Clinical Collection, E. coli SSB, artefact control for HCV NS3 helicase inhibitor project (AID 743268; call rule not given here); details: Cy5-oligo bound E. coli SSB, fluorescence interference
[3] = system: Hepatitis C virus NS3 helicase; test: blockers of NS3h binding to DNA – biochemical, fluorescence polarization, NIH Clinical Collection, primary screen (AID 743270; call rule not given here); details: NS3 helicase binding to Cy5-dT15 DNA, stronger effect = higher value, concentration not given here
[4] = target: Single-stranded DNA-binding protein (Escherichia coli (strain K12)) (UniProt P0AGE0); test: SSB-ssDNA binding inhibitors – biochemical, fluorescence polarization, NIH Clinical Collection, counter-screen for HCV NS3 helicase inhibitor project (AID 743271; in the data active = inhibition above about 28%); details: E. coli SSB-DNA binding, stronger effect = higher value, concentration not given here
[5] = compounds distorting NS3 helicase fluorescence signal – biochemical, NIH Clinical Collection, artefact control for HCV NS3 helicase inhibitor project (AID 743272; call rule not given here;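 also: HCV NS3 helicase with a Cy5 labelled single stranded DNA probe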); details: fluorescence interference counterscreen, HCV NS3 helicase assay; stronger effect = lower value
[6] = modulation of C. elegans fzo-1 (AID 1259413; call rule not given here;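 also: fzo-1 mutant C. elegans worms in liquid wells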); details: C. elegans fzo-1 modulator screen, mean read-out; stronger effect = higher value
[7] = viability loss with induced miR-34 in A549 – imaging, A549 dox-inducible miR-34, nuclei and caspase counts, primary screen (AID 1347080;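 active = compounds whose cell count with miR-34 switched on is under 0.7 times the count with it off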); details: A549 miR-34 inducible, Hoechst nuclei count, 48 h
[8] = MELAS cybrid and Rieske KO viability enhancers – cell-based, MELAS cybrids, Rieske KO mouse fibroblasts, CellTiter-Glo, primary screen (AID 1508586;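 active = mean z-score across replicates of 1.96 or higher in either the MELAS or the Rieske mutant cell line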;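 also: z relative to plate mean and SD of compound and empty wells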); details: low glucose
F380Y = test: BK channel mutant inhibitors and activators – cell-based, U2OS BacMam, thallium flux, beta subunits, selectivity assay, profiling panel (AID 1259406); details: U2OS BacMam BK variants, at 30 µM;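 also: initial slope of Thallos dye fluorescence rise after thallium is added; log ratio against the mean of 0.3% DMSO vehicle wells on the same plate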
F380Y/beta1 = test: as above; details: U2OS BacMam BK variants, at 30 µM
F380Y/beta2Delta = test: as above; details: U2OS BacMam BK variants, at 30 µM
F380Y/beta4 = test: as above; details: U2OS BacMam BK variants, at 30 µM
[9] = target: Calcium-activated potassium channel subunit alpha-1 (Homo sapiens) + Leucine-rich repeat-containing protein 26 (Homo sapiens) (UniProt Q12791+Q2I0M4); test: as above; details: U2OS BacMam BK variants, F380Y/Slo1WT/gamma1, at 30 µM
Chain of Calcium-activated potassium channel subunit alpha-1 (Homo sapiens) + Leucine-rich repeat-containing protein 26 (Homo sapiens) (Q2I0M4 whole entry, looked up, one chain of several): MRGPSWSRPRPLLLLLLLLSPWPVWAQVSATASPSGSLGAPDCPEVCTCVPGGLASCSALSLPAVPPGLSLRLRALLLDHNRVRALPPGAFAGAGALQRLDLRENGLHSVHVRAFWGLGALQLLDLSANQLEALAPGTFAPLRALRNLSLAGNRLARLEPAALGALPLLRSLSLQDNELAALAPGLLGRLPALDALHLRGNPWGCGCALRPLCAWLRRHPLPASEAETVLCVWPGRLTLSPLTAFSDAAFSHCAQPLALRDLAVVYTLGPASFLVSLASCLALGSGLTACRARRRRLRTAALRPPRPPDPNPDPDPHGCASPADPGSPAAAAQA

R275C = test: as above; details: U2OS BacMam BK variants, at 30 µM
R275C/beta1 = test: as above; details: U2OS BacMam BK variants, at 30 µM
R275C/beta2Delta = test: as above; details: U2OS BacMam BK variants, at 30 µM
R275C/beta4 = test: as above; details: U2OS BacMam BK variants, at 30 µM
R275C/Slo1WT/beta2 = test: as above; details: U2OS BacMam BK variants, at 30 µM
[10] = stronger effect = lower value, cell number ratio, induced over uninduced
[11] = measured here: relative caspase fold change +Dox/-Dox
[12] = measured here: total cells with miR-34 induction, stronger effect = lower value
[13] = measured here: total cells without miR-34 induction
[14] = MELAS cybrid survival, CellTiter-Glo 48 h, stronger effect = higher value
[15] = Rieske KO mouse fibroblast survival, CellTiter-Glo 72 h

CC(C)(C)NC(=O)[C@@H]1C[C@@H]2CCCC[C@@H]2CN1C[C@@H](O)[C@H](Cc1ccccc1)NC(=O)[C@H](CC(N)=O)NC(=O)c1ccc2ccccc2n1
75.6% and 103%: viability [1]
9260: cell count [7, 13]
0.962: fold change [7, 11]
8420: cell count [7, 12]
-1.19: z-score [8, 15]
active: log fold change Tl+ flux (F380Y) -0.12 | log fold change Tl+ flux (F380Y/beta2Delta) -0.2 | log fold change Tl+ flux (R275C) -0.273 | log fold change Tl+ flux (R275C/beta1) 0.138 | log fold change Tl+ flux (R275C/beta2Delta) -0.11
inactive: parasite load remaining [1] 82.5% and 52% | fluorescence ratio [2] 1.02 | inhibition [3] 2.77% | inhibition [4] 12.2% | fluorescence ratio [5] 1.01 | mean signal [6] 234 | fold change [7, 10] 0.908 | z-score [8, 14] -0.0678 | log fold change Tl+ flux (F380Y/beta1) -0.0774 | log fold change Tl+ flux (F380Y/beta4) -0.072 | log fold change Tl+ flux [9] -0.0094 | log fold change Tl+ flux (R275C/beta4) 0.0316 | log fold change Tl+ flux (R275C/Slo1WT/beta2) -0.0147

CC1(C)SC2C(NC(=O)Cc3ccccc3)C(=O)N2C1C(=O)O (stereo unspecified)
2.34: fold change [7, 11]
10600: cell count [7, 12]
10700: cell count [7, 13]
inactive: parasite load remaining [1] 67.7% | fluorescence ratio [2] 1.02 | inhibition [3] -1.36% | inhibition [4] 1.05% | fluorescence ratio [5] 1 | mean signal [6] 247 | fold change [7, 10] 0.988 | log fold change Tl+ flux (F380Y) -0.0498 | log fold change Tl+ flux (F380Y/beta1) -0.0346 | log fold change Tl+ flux (F380Y/beta2Delta) -0.00781 | log fold change Tl+ flux (F380Y/beta4) 0.000902 | log fold change Tl+ flux [9] 0.0267 | log fold change Tl+ flux (R275C) 0.0404 | log fold change Tl+ flux (R275C/beta1) -0.00964 | log fold change Tl+ flux (R275C/beta2Delta) 0.00389 | log fold change Tl+ flux (R275C/beta4) -0.0356 | log fold change Tl+ flux (R275C/Slo1WT/beta2) -0.096
89.4%: viability [1]

O=C(O)C[C@H](O)C[C@H](O)/C=C/c1c(C2CC2)nc2ccccc2c1-c1ccc(F)cc1
inactive: parasite load remaining [1] 177% | fluorescence ratio [2] 0.98 | inhibition [3] -2.84% | inhibition [4] -1.18% | fluorescence ratio [5] 0.96 | mean signal [6] 212 | fold change [7, 10] 1.25 | log fold change Tl+ flux (F380Y) -0.03 | log fold change Tl+ flux (F380Y/beta2Delta) 0.0555 | log fold change Tl+ flux (F380Y/beta4) 0.0888 | log fold change Tl+ flux (R275C) 0.0026
1390: cell count [7, 13]
60.8%: viability [1]
active: log fold change Tl+ flux (F380Y/beta1) 0.292 | log fold change Tl+ flux [9] 0.113 | log fold change Tl+ flux (R275C/beta1) 0.226 | log fold change Tl+ flux (R275C/beta2Delta) 0.114 | log fold change Tl+ flux (R275C/beta4) 0.107 | log fold change Tl+ flux (R275C/Slo1WT/beta2) 0.12
1740: cell count [7, 12]
0.319: fold change [7, 11]

O=C(NC(CO)C(O)c1ccc([N+](=O)[O-])cc1)C(Cl)Cl (stereo unspecified)
7650 and 7730: cell count [7, 12]
inactive: parasite load remaining [1] 48.8% | inhibition [3] -4.09% | inhibition [4] 4.1% | fluorescence ratio [5] 1.03 | mean signal [6] 263 | fold change [7, 10] 0.967 and 0.86 | z-score [8, 14] -0.304 | log fold change Tl+ flux (F380Y) -0.0332 | log fold change Tl+ flux (F380Y/beta1) 0.0194 | log fold change Tl+ flux (F380Y/beta2Delta) -0.0071 | log fold change Tl+ flux (F380Y/beta4) 0.000156 | log fold change Tl+ flux [9] 0.0379 | log fold change Tl+ flux (R275C) -0.0175 | log fold change Tl+ flux (R275C/beta1) -0.0341 | log fold change Tl+ flux (R275C/beta2Delta) -0.00719 | log fold change Tl+ flux (R275C/beta4) 0.0483 | log fold change Tl+ flux (R275C/Slo1WT/beta2) 0.0603
0.499: z-score [8, 15]
87.3%: viability [1]
active: fluorescence ratio [2] 0.1
1.3 and 1.21: fold change [7, 11]
7910 and 8980: cell count [7, 13]

CC(C)c1ccc2c(c1)c(SC(C)(C)C)c(CC(C)(C)C(=O)O)n2Cc1ccc(Cl)cc1
inactive: parasite load remaining [1] 36.1% | fluorescence ratio [2] 0.95 | inhibition [3] 7.52% | inhibition [4] 1.44% | fluorescence ratio [5] 0.96 | mean signal [6] 225 | fold change [7, 10] 1.09 and 1 and 0.966 | log fold change Tl+ flux (F380Y) -0.0174 | log fold change Tl+ flux (F380Y/beta1) 0.00246 | log fold change Tl+ flux (F380Y/beta2Delta) 0.0246 | log fold change Tl+ flux (F380Y/beta4) -0.0142 | log fold change Tl+ flux [9] 0.00963 | log fold change Tl+ flux (R275C) 0.00647 | log fold change Tl+ flux (R275C/beta1) 0.0168 | log fold change Tl+ flux (R275C/beta2Delta) 0.0237 | log fold change Tl+ flux (R275C/beta4) -0.00771 | log fold change Tl+ flux (R275C/Slo1WT/beta2) 0.027
2340 and 2670 and 5710: cell count [7, 13]
2540 and 2670 and 5520: cell count [7, 12]
0.262 and 1.3 and 1.57: fold change [7, 11]
67.1%: viability [1]

CCCCC(=O)OC1(C(=O)CO)CCC2C3CCC4=CC(=O)CCC4(C)C3C(O)CC21C (stereo unspecified)
6880: cell count [7, 12]
active: log fold change Tl+ flux (F380Y) -0.858 | log fold change Tl+ flux (F380Y/beta1) -0.315 | log fold change Tl+ flux (F380Y/beta2Delta) -0.396 | log fold change Tl+ flux (F380Y/beta4) -0.379 | log fold change Tl+ flux [9] -0.495 | log fold change Tl+ flux (R275C/beta1) 0.44 | log fold change Tl+ flux (R275C/beta2Delta) 0.266 | log fold change Tl+ flux (R275C/beta4) 0.327
inactive: parasite load remaining [1] 89.7% | fluorescence ratio [2] 1.04 | inhibition [3] -5.91% | inhibition [4] -5.05% | fluorescence ratio [5] 1.01 | mean signal [6] 256 | fold change [7, 10] 0.983 | log fold change Tl+ flux (R275C) 0.0146 | log fold change Tl+ flux (R275C/Slo1WT/beta2) -0.00582
2.66: fold change [7, 11]
100%: viability [1]
7000: cell count [7, 13]

O=c1ncc(F)c[nH]1
9920: cell count [7, 12]
68.9%: viability [1]
1.42: fold change [7, 11]
inactive: parasite load remaining [1] 102% | fluorescence ratio [2] 1.06 | inhibition [3] 0.4% | inhibition [4] -3.95% | fluorescence ratio [5] 1.05 | mean signal [6] 283 | fold change [7, 10] 0.892 | log fold change Tl+ flux (F380Y) -0.0112 | log fold change Tl+ flux (F380Y/beta1) 0.016 | log fold change Tl+ flux (F380Y/beta2Delta) 0.0227 | log fold change Tl+ flux (F380Y/beta4) -0.00465 | log fold change Tl+ flux [9] 0.0169 | log fold change Tl+ flux (R275C) -0.0477 | log fold change Tl+ flux (R275C/beta1) 0.0224 | log fold change Tl+ flux (R275C/beta2Delta) -0.0499 | log fold change Tl+ flux (R275C/beta4) 0.00687 | log fold change Tl+ flux (R275C/Slo1WT/beta2) -0.000391
11100: cell count [7, 13]
